This is an account of results in the supplement of paper PMC6555819.

This assay relates to VDR:RXRa (NR concentration 270 nM, RXRa partner concentration 90 nM). Nature of the assay: PBM binding z-score (relative to random genomic background probes); higher = stronger binding; sequences stand for … in GC…GCGATTGACAGCGTAGAATGAAGG
On the procedure: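 Protein-binding microarray (Agilent 4x180K custom design, double-stranded 60-nt probes: 5' GC cap, 34-nt variable region, 24-nt constant primer region; full probe sequence given). Purified or IVT nuclear receptor:RXRα heterodimers (3:1 NR:RXRα, mostly 270:90 nM) or homodimers were incubated for 1 h in PBS with 2% milk and no ligand, then detected with Alexa488 antibodies. Fluorescence from o1-orientation probes (~5 replicates averaged) was converted to z-scores against 500 random hg19 background probes. Variable regions are seed direct-repeat (DR0–DR5) sites, all their single-nucleotide variants and half-site ablations.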
CCTTACGGGTCACTCCCGGTTATAGCATCGGAGT gave a PBM binding z-score of 3.03.
The result for CCTATTAGCTGACCATAAGGGCAACCGAAGCTCG reads 0.159.
As to TCATTTAGGTAAACAGGTGAAAGTCCGTAAGTTA, the PBM binding z-score is 1.26.
The result for TTACCAAGGTGAAAGGTCGTTGACGCACGCCTTG reads 3.29.
The result for CCTGCCAGGTCATGGTCAGCTAATCTACAGTATG reads 2.65; that for CCTACTGCGCCATCAGGTCATTGATATCAACGTT, 2.07; that for CTCTAAAGGTCGGTTGAGGTGAGTATACGGATAA, 2.42.
The result for CCTCTGAGGACAACAGGAGGTCAGAGCTGCCAGA reads 2.17; that for CCATACGGGTCAAGGTTATAGCACGGGTGGTACG, 3.11; that for TCAGACAGCTGAAGGTAACTCAGGTACGCAGTCG, 0.484.
In turn, TCGAGTAGGTAAGTCGGGGCATTCAGCCAACATA gave a PBM binding z-score of 0.394.
On to TTACCAAGTTGAAAGGTCGTTGATGCACGCCTTG, for which the PBM binding z-score is 2.65.
The result for ACTAGCAGGCCAAGTTTGCGTCACTCAAACAAAG reads -0.321; that for CGGCCAAGGTCATAGGAGGTCAGTGAAGACAGAT, 6.19.
With TCGAGTAGGTTACCAATTGGGCATTCAGCTTTCT, the PBM binding z-score was -0.197.
The result for GCAGACAGGTGAAACGCAGGGAACTCAGGGTGGC reads -0.604; that for GGTATTAGTTGAAAGGGCAACCGAATGATTCTCG, 1.16; that for ATCGAAAGGTCGACGAGGTAAGTATACACCGTTT, 4.59.
The result for CAGTCTAGGTCAGGGCCAGTATAGGAGGAACGTT reads 0.403; that for CGAACTAGGTCATCCAGGACTGTGAATACATTGA, 2.81; that for GCCTATAGGTAATACAAGGTGAAAGTCCGATTGT, 0.256.
Consider GCAGACAGGTGAAACGCAGGTAATTCAGGGTGGC, for which the PBM binding z-score is -0.324.
The result for ATCGAAAGGTCGACAAGGTGAGTATACACCGTTT reads 4.61; that for ACTATTAGTTGACTTAGGGCAACTGATACGACGC, 0.239.
As for TCTTGTAGATCAAAGGTTAGGAAAGCCGAAGCCT, the PBM binding z-score was 0.697.
The result for GGAACGAGGGCAAGGTGATAGCAGAGTTTGATGG reads 0.867; that for CCTGCTAGGTCAATGGTCAGCAAAAGCAGCTCGC, 0.941.
The result for GCTATTAGTTGAAAGGGCAGCCGAATGATTCTCG reads 0.0527; that for TCTTGAAGATCAAGCAGGTTAAGAAAGCCTGAGT, 0.401; that for CCAGACAGGTGACAAGGTAACTCAGCCTCGATTA, 0.0377.
Turning to TAGCCTAGCTCATTGGGCCAGTATAGTACGCATC, the PBM binding z-score was -0.69.
AGAACGAGGGCAATGAGTTGATTGCACGGGTGGC gave a PBM binding z-score of 5.07.
As to GCAGACAGGTGAAACGCAGGTAACTCACGGTGGC, the PBM binding z-score is -0.56.
The result for CGTCCAAGGCCAGCAGGTCAGTGAAAGCGACGTG reads -0.178; that for CCTGCTAGGTCATGGCCAGCTAATCTACAGTATG, 1.43.
The result for CAAACCAGGTCAAGGTCAAAGTCGGTTTGTGCCA reads 5.66; that for GCTAGTTGGTCAGTAAAAGGTCGCACACCGGTCG, 1.39.
The sequence TCTCGGGGGACACGAAAGGTCAGAGCTCGACATC gave a PBM binding z-score of 4.39.
ACTTCCGGGTCAACGAGGTTATAGCACGCGTATA showed a PBM binding z-score of 7.62.
The result for TCTAACAGGCCAGAGGGTCACTCAAGAGGTACGG reads 1.76.
